Bioassay records from PubChem.
DAX1 inh-1: NR0B1 (DAX1) inhibition | inhibition, % at 6.75 µM | P51843 | 340,000 tested, 0.99% active | HEK293 Gal4-DAX1 luciferase reporter, luminescence | AID 504766;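 active means inhibition above the mean over all tested compounds plus 3 SD, cut at about 4.2% in these data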;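 further: 0% = DAX1-transfected cells with DMSO and 100% = empty-vector control cells with DMSO; inhibition shows as a rise in luminescence from relieved DAX1 repression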
Target sequence (P51843 207-470 limits assumed): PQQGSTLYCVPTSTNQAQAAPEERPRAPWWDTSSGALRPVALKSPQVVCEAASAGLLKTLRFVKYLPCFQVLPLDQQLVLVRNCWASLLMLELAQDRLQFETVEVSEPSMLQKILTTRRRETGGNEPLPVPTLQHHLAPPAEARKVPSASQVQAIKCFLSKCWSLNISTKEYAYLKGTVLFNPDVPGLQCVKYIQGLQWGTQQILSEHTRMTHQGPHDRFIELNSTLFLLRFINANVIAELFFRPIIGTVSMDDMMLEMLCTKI
hgDAF-12 ag: agonists of H. glycines DAF-12 nuclear receptor. HEK293 GAL4-hgDAF12 UAS-luciferase reporter, agonist luminescence; normalized to butyrate control. activation, % at 6.8 µM. 370,000 tested, 1.8% active;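 active means activation above a cutoff set at the mean of all screened compounds plus 3 SD, cut at about 10% in these data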;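 further: 0% = DMSO wells and 100% = sodium butyrate wells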
FXN GAA850 act: activators of GAA850 frataxin (FXN) promoter; HEK293 lucGAA850 FXN promoter luciferase reporter, 24 h; percent of 10 µM SAHA response; activation, % at 6 µM; 360,000 tested, 0.56% active; AID 540364;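 active means activation above the average of all compounds screened plus 3 SD, cutoff fixed separately per campaign, cut at about 7.5% in these data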;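 further: 0% = DMSO wells and 100% = 10 µM SAHA wells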
ssDAF-12 act: activators of S. stercoralis DAF-12 nuclear receptor; HEK293 ssDAF-12/GRIP1 lit1-tk-luc reporter, luminescence; % of 3 µM dafachronic acid response; activation, % at 6.8 µM; 370,000 tested, 1% active; AID 652126;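 active means activation above the mean over all tested compounds plus 3 SD, cut at about 0.9% in these data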;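 further: 0% = DMSO-only wells and 100% = 3 µM delta7-dafachronic acid wells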
hcDAF-12 act: activates DAF-12 receptor from parasite H. contortus | 370,000 tested, 1.4% active | activation, % at 6.8 µM | AID 652067 | HEK293 hcDAF-12 lit1-tk-luc reporter, luminescence; 0% DMSO, 100% Δ7-dafachronic acid;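 active means activation above the mean of all tested compounds plus 3 SD, cut at about 5.5% in these data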;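 further: 100% = response to 3 µM Δ7-dafachronic acid high control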
DAX1 inh-2: inhibitors of DAX1 repression of SF-1 activated StAR promoter; HEK293T StAR-luciferase reporter, SF-1/DAX-1 repression relief; inhibition, % at 6.8 µM; 370,000 tested, 1.1% active; AID 652010;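 active means inhibition above the mean over all tested compounds plus 3 SD, cut at about 3.6% in these data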;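 further: 0% = DAX-1 cells with DMSO and 100% = cells lacking DAX-1 with DMSO; higher inhibition means more luminescence from relief of DAX-1 repression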
* marks the source's active call; other numbers are inactive results; nt = not tested or not shown. Rows were chosen to be rich in hits. Some 4.5% of all compounds tested hit in one or more screens of this group.

SMILES	DAX1 inh-1	hgDAF-12 ag	FXN GAA850 act	ssDAF-12 act	hcDAF-12 act	DAX1 inh-2
C=CCn1c(SCC(=O)c2ccc(-c3ccccc3)cc2)nnc1-c1ccc(OC)cc1	nt	-2.0	nt	-1.7	-3.4	-1.6
CN(C)c1ccc(N/C=C/C(=O)c2ccco2)cc1	4.3*	3.9	-1.4	-0.2	1.3	0.8
Cc1ccc(Nc2ncc3c(n2)CC(C)(C)CC3=O)cc1	6.0*	12.6*	1.0	0.1	3.3	3.6
Cc1ccc(C)c(NC(=O)c2cnn3ccccc23)c1	-0.3	2.9	2.1	-1.6	-0.8	-1.4
COCC(=O)N/N=C\c1cccc(OC)c1OC/C=C/c1ccccc1	-0.1	2.0	0.8	-1.4	-1.5	-1.5
CCCc1cc(C(=O)NC2CCCN(Cc3ccccc3F)C2)no1 (stereo unspecified)	0.9	1.0	1.7	-0.9	-0.7	-0.3
Cc1ccc(C#CC[N+]2(CC#Cc3ccc(C)cc3)CCCCC2)cc1	-3.6	-8.0	-2.3	-2.1	-4.5	-2.9
COc1ccc(/C=C2\SC(=O)N(CC(=O)N(C)C3CCS(=O)(=O)C3)C2=O)cc1 (stereo unspecified)	1.3	1.6	2.1	1.0*	1.8	1.4
NC(=O)c1ccccc1NC(=O)/C=C/c1ccccc1	0.4	11.4*	6.4	-0.2	2.0	3.4
S=C(c1ccc(OCc2ccccc2)cc1)N1CCCC1	0.7	0.7	4.6	-0.8	0.0	0.3
CC(Oc1ccccc1)C(=O)NC1=NCCS1 (stereo unspecified)	4.1	4.7	6.4	-0.2	1.1	4.0*
CCOc1ccccc1C(=O)N1CCC(Oc2cccnc2)CC1	nt	0.0	nt	-1.4	-0.1	-0.1
COC(=O)c1ccc2nc(C3CCCCC3)c(Cc3ccccc3C(F)(F)F)n2c1	nt	1.6	nt	-0.5	2.1	3.6*
O=[N+]([O-])c1cccc(-c2cnc3ccccc3n2)c1	1.3	2.0	0.2	1.0*	2.6	0.0
CC1=NN(c2ccccc2)C(=O)/C1=C\c1sccc1C	1.2	1.6	2.3	1.7*	3.0	0.4
Cc1ccc(S(=O)(=O)NC(=O)NC(C)c2ccc(F)cc2)cc1 (stereo unspecified)	-1.1	-0.7	0.5	-0.5	2.2	0.2
Cc1cccc(NC(=O)Nc2ccccc2C(=O)N2CCCC2)c1	nt	-0.8	nt	0.2	-0.8	0.0
Cc1cccc(NC(=O)NCCN2C(=O)C3C4C=CC(C4)C3C2=O)c1 (stereo unspecified)	3.1	10.6*	0.6	-0.6	0.1	1.1
O=C(Nc1ccc2c(c1)OCO2)c1ccncc1	1.3	2.4	-0.3	-0.5	-0.1	0.2
CCOC(=O)c1c(-c2ccccc2)nc2cc(C)ccn12	4.6*	6.9	5.8	-1.8	-1.2	1.3
CC1(c2nnnn2-c2ccc3c(c2)OCCO3)CSCC(=O)N1CCc1c[nH]c2ccccc12 (stereo unspecified)	nt	2.5	nt	-0.9	-1.7	-1.7
O=C(CN1CCN(Cc2ccc3c(c2)OCO3)CC1)Nc1ccc(F)cc1	4.8*	2.9	0.2	-1.2	-2.0	0.5
C[C@H](CO)N1C[C@H](C)[C@@H](CN(C)S(=O)(=O)c2ccccc2)Oc2ccc(NC(=O)NC3CCCCC3)cc2C1=O	-0.8	-0.1	1.0	-0.4	0.4	4.2*
O=C(CN1C(=O)c2ccccc2C1=O)NC1CCS(=O)(=O)C1 (stereo unspecified)	-0.2	2.4	2.2	-1.0	-1.2	2.1
O=C1CC(SC2=NCCS2)C(=O)N1c1ccc(Cl)cc1 (stereo unspecified)	-0.7	-3.3	-0.4	1.4*	0.1	-0.1
SMILES	DAX1 inh-1	hgDAF-12 ag	FXN GAA850 act	ssDAF-12 act	hcDAF-12 act	DAX1 inh-2
CCCC(=O)Nc1cc(Cl)ccc1C	6.5*	-0.1	-1.3	-1.8	0.6	0.0
CCOC(=O)c1sc2nc(CSc3nc4ccccc4n3CC)[nH]c(=O)c2c1C	-0.5	-0.1	2.0	-0.9	0.8	0.0
O=S(=O)(c1ccccc1)n1c(CN2CCOCC2)nc2ccccc21	nt	-2.7	nt	-0.8	1.0	-1.1
Cc1cc(Nc2cccc(C(F)(F)F)c2)cc(=O)n1-c1cccc(C(F)(F)F)c1	nt	0.3	nt	-1.3	-1.7	-1.0
O=c1[nH]c(Cc2ccccc2)nc2c1oc1ccccc12	-0.1	-2.4	-1.1	-1.5	-0.7	-0.3
COc1ccc(C2CC(c3ccc4ccccc4c3)=NN2C(=O)CNC2CCCCC2)cc1 (stereo unspecified)	2.6	4.0	-2.4	-2.1	-0.5	0.5
CCOC(=O)Cc1csc(NC(=O)c2cccs2)n1	-0.1	0.4	1.9	-1.4	-0.3	0.0
COc1ccc(CN=C2NN=C(c3ccc(Cl)cc3)CS2)cc1	-0.8	1.2	0.3	-1.2	1.5	0.1
C/C(=N\NS(=O)(=O)c1ccc([N+](=O)[O-])cc1)c1ccc(NC(=O)c2ccco2)cc1	1.6	12.4*	2.1	-1.3	0.2	4.3*
O=C(CN1C(=O)c2ccc([N+](=O)[O-])cc2C1=O)NC1CCS(=O)(=O)C1 (stereo unspecified)	5.6*	-2.3	0.1	-1.1	1.0	-0.2
COc1cc(OC)c2nc(C)c3c(c2c1)N(c1ccc(O)cc1)CC3	1.1	2.3	-1.6	-1.5	-2.0	-0.8
CCCCCCCNC(=O)C1(CC2CC(c3ccc(Cl)cc3)=NO2)CCN(C(=O)c2cc(OCC)c(OCC)c(OCC)c2)CC1 (stereo unspecified)	0.5	-1.8	-0.9	0.5	-0.4	-0.4
COc1ccc(S[C@]2(C(=O)N3CCOCC3)CC(=O)N(S(=O)(=O)c3ccc(F)cc3)[C@@H]2c2ccc(OC)cc2)cc1	nt	-1.1	nt	-0.5	-0.1	-2.5
CCCC(=O)Nc1sc(C(=O)Nc2cccc(N)c2)c(C)c1C(=O)OC	0.0	7.1	3.4	-1.0	0.9	3.9*
O=C(c1cccs1)N1CCCc2ccccc21	-0.7	-0.3	-0.6	-1.6	0.1	0.5
CS(=O)(=O)c1nsc2nc(=O)c(/C=C3\C=Nc4ccccc43)c(N)n12	-1.1	1.1	-0.1	1.0*	0.9	-0.1
O=C(CNC(=O)c1ccc(Cl)cc1)NNC(=O)c1ccc(Br)cc1	0.1	-0.9	0.1	-0.7	1.6	-0.3
CCOC(=O)N/N=C(\C)c1cccs1	-0.2	7.2	3.7	-0.4	-0.3	0.5
COc1ccc2cc(-c3cccnc3)ncc2c1	1.5	11.4*	5.5	-0.1	2.3	2.7
COc1cccc(/C=N/NC(=O)CCn2c3ccccc3c3ccccc32)c1	2.5	4.6	-0.6	1.4*	0.6	0.1
COC(=O)c1cc(-c2cc3ccccc3s2)c(=O)n2c1CCC2	nt	2.5	nt	-0.4	3.4	-0.2
